# Experimental data: PubChem BioAssay
# Values joined by “and” are separate entries in the source; they are usually repeats but may differ in a detail not shown here. Equal values may be shown once. Results filed as inconclusive are left out. For part of these data: Measured potencies and affinities stand elsewhere. Active and inactive are the calls of the source. Rule as the data show it, unless noted: active = parasite load remaining mostly below about 12% (no sharp cut-off); inactive = mostly above about 10%. Bridge positions count the residues as written; N and C are the ends. Square brackets hold non-standard residues; d marks the D form. Peptide text beside a SMILES is read from it. * marks the point of attachment. Octanoyl(6-Me) = CCC(C)CCCCC(=O)*; Dab = NCC[CH](N)C(=O)O
# Tests used:
# [1] = target: 6-phosphogluconate dehydrogenase, decarboxylating (Homo sapiens) (UniProt P52209); assay: inhibition of human phosphogluconate dehydrogenase – biochemical, recombinant enzyme, NADPH absorbance, primary screen (AID 1159550;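 active = at least 20% inhibition of 6-phosphogluconate dehydrogenase activity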); conditions: recombinant 6PGD, NADPH absorbance 341 nm; at 10 µM; stronger effect = higher value
# [2] = EMT-state selective cytotoxicity in co-culture – imaging, PC-3E GFP, TEM4-18 mCherry, primary screen (AID 1345086;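 active = compounds killing one labelled cell type while sparing the other, by normalised counts and ratio limits, not self-fluorescent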;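 as to all read-outs here: cells exposed to compound for 72 h before imaging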;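 as to red/green cell ratio (normalised): normalised mesenchymal count divided by normalised epithelial count so high means epithelial killing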); conditions: PC-3E GFP / TEM4-18 mCherry co-culture, imaging cell counts, at 1 µM; for red/green cell ratio (normalised): actives lie on both sides, counts scaled to control wells, 1 = unselective
# [3] = target: NAD(+) hydrolase SARM1 (Homo sapiens) (UniProt Q6SZW1); assay: blocking NAD cleavage by SARM1 SAM-TIR – cell lysate, NAD-Glo luminescence (AID 1508614;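 active = compound whose remaining NAD level is above about 45 nM, limit read from the data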;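 also: higher remaining NAD means stronger inhibition of SARM1 NADase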); conditions: SAM-TIR HEK293T lysate NADase, at 1 µM, stronger effect = higher value
# [4] = P. berghei load reduction in hepatocytes – cell-based, HepG2, luciferase luminescence, HepG2 viability, primary screen (AID 624349);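 also: 100% = mean of DMSO negative control wells on the same plate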; conditions: P. berghei liver stage in HepG2, luciferase luminescence, concentration not given here; parasite load remaining: stronger effect = lower value; viability: measured here: HepG2 viability without parasites
# [5] = viability loss with induced miR-34 in A549 – imaging, A549 dox-inducible miR-34, nuclei and caspase counts, primary screen (AID 1347080;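 active = compounds whose cell count with miR-34 switched on is under 0.7 times the count with it off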); conditions: A549 miR-34 inducible, Hoechst nuclei count, 48 h
# [6] = target: ATP-dependent translocase ABCB1 (Homo sapiens) (UniProt P08183); assay: P-glycoprotein substrate transport blockade – cell-based (AID 377; in the data active = fluorescence slope change above about 50%); conditions: MDR1-expressing cells, fluorescent substrate accumulation slope; stronger effect = higher value; concentration not given here
# [7] = blockers of polyQ-driven CASP3 activation – cell-based (AID 1583); conditions: polyglutamine-induced caspase-3 activation, cell assay; stronger effect = higher value;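 tested at 10 µM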
# [8] = yeast 75Q aggregation reduction – 75Q-TubU reporter (AID 1593); conditions: Yeast 75Q polyglutamine aggregation reporter
# [9] = restoration of touch response, mutant HTT neurons – whole organism, C. elegans mechanosensory neurons, N-terminal huntingtin (AID 1599); conditions: C. elegans polyQ-huntingtin mechanosensory neurons, stronger effect = higher value
# [10] = blockers of cytochrome c efflux from mitochondria – biochemical, purified mitochondria (AID 1603); conditions: stronger effect = lower value;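 also: mouse liver mitochondria challenged with calcium chloride; signal normalized to the plate average as 100%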
# [11] = polyglutamine aggregate formation blockers (AID 1604); conditions: polyglutamine-induced protein aggregation inhibition assay; stronger effect = higher value; tested at 2.5 µM
# [12] = glutamate transport activators, MN-1 cells, MN-1 cell line (AID 1612); conditions: MN-1 motor neuron cells, stronger effect = higher value;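 also: tested at 1 µM final; 0% = mean of DMSO vehicle wells on each plate; positive means more glutamate uptake than control and negative means less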
# [13] = GFP-Q80 aggregate reduction, neuronal-like cells, cell-based, NGF-treated PC12, GFPQ80 (AID 1614); conditions: PC12 NGF-treated GFP-polyQ80 inclusion reduction;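 also: lower means fewer inclusions and 0 means no inclusions at all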
# [14] = 75Q-TubH aggregate inhibition, S. cerevisiae, yeast (AID 1616); conditions: S. cerevisiae 75Q-TubH polyglutamine aggregation suppression; stronger effect = higher value
# [15] = compounds altering viability of human ES cells (AID 493140; call rule not given here;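 also: cells exposed to compounds for four days before counting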); conditions: human embryonic stem cell survival screen; stronger effect = higher value
# [16] = MELAS cybrid and Rieske KO viability enhancers – cell-based, MELAS cybrids, Rieske KO mouse fibroblasts, CellTiter-Glo, primary screen (AID 1508586;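 active = mean z-score across replicates of 1.96 or higher in either the MELAS or the Rieske mutant cell line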;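 also: z relative to plate mean and SD of compound and empty wells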); conditions: low glucose
# [17] = target: Mitogen-activated protein kinase 7 (Homo sapiens) (UniProt Q13164); assay: Gal4-ERK5 driven luciferase induction – cell-based, HTS, primary screen (AID 1508626;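 active = luciferase signal above three times the same-plate solvent-only control wells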;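 also: luciferase driven by Gal4-ERK5 fusion binding five Gal4 sites before minimal TATA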); conditions: HeLa Gal4-ERK5 transactivation, 18 h, at 5 µM, stronger effect = higher value
# [18] = galactose survival enhancers in mitochondrial complex I cybrids – cell-based, galactose medium, ATP luminescence, primary screen (AID 1645843;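 active = z-score of at least 1.8 in each of two replicates, scored against plate mean and spread of sample wells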;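 also: positive z means more ATP and so rescue of galactose-driven cybrid death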); conditions: complex I mutant cybrid cells, 72 h, stronger effect = higher value
# [19] = measured here: epithelial PC-3E GFP cell survival
# [20] = measured here: mesenchymal TEM4-18 mCherry cell survival
# [21] = stronger effect = lower value, cell number ratio, induced over uninduced
# [22] = measured here: relative caspase fold change +Dox/-Dox
# [23] = measured here: total cells with miR-34 induction, stronger effect = lower value
# [24] = measured here: total cells without miR-34 induction
# [25] = MELAS cybrid survival, CellTiter-Glo 48 h, stronger effect = higher value
# [26] = Rieske KO mouse fibroblast survival, CellTiter-Glo 72 h
# Sequence of NAD(+) hydrolase SARM1 (Homo sapiens) (Q6SZW1 whole entry, looked up): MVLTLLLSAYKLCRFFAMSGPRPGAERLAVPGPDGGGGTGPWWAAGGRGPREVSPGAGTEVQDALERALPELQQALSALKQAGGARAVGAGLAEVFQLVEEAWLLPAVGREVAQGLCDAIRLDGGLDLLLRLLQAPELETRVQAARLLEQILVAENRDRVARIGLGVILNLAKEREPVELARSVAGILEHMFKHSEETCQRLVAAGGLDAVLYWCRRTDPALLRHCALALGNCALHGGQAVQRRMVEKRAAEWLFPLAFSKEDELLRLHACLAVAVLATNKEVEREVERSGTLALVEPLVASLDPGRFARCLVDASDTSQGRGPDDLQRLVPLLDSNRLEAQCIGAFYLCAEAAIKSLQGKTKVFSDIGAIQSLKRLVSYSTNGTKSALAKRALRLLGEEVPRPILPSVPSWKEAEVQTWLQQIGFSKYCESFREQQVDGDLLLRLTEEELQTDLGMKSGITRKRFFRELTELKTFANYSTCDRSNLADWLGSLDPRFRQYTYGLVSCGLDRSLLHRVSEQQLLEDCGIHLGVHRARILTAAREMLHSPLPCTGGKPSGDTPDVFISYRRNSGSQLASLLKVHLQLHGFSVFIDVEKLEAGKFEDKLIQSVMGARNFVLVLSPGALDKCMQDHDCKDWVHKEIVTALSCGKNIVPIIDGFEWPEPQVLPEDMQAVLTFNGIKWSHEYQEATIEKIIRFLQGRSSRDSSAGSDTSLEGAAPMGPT
# Sequence of 6-phosphogluconate dehydrogenase, decarboxylating (Homo sapiens) (P52209 whole entry, looked up): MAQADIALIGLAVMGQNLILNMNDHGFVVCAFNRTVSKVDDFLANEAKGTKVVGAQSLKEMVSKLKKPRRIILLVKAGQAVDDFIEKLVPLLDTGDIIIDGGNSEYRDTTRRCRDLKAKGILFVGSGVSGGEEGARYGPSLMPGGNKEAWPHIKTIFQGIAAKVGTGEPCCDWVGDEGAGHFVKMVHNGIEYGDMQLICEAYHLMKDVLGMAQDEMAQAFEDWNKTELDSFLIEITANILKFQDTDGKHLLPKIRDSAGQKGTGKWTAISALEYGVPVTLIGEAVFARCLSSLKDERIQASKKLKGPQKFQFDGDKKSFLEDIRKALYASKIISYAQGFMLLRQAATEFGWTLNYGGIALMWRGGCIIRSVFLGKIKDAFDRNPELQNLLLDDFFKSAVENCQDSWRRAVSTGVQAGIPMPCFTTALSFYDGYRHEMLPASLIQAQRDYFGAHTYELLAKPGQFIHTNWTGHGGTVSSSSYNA
# Sequence of Mitogen-activated protein kinase 7 (Homo sapiens) (Q13164 whole entry, looked up, the tested form may be a part): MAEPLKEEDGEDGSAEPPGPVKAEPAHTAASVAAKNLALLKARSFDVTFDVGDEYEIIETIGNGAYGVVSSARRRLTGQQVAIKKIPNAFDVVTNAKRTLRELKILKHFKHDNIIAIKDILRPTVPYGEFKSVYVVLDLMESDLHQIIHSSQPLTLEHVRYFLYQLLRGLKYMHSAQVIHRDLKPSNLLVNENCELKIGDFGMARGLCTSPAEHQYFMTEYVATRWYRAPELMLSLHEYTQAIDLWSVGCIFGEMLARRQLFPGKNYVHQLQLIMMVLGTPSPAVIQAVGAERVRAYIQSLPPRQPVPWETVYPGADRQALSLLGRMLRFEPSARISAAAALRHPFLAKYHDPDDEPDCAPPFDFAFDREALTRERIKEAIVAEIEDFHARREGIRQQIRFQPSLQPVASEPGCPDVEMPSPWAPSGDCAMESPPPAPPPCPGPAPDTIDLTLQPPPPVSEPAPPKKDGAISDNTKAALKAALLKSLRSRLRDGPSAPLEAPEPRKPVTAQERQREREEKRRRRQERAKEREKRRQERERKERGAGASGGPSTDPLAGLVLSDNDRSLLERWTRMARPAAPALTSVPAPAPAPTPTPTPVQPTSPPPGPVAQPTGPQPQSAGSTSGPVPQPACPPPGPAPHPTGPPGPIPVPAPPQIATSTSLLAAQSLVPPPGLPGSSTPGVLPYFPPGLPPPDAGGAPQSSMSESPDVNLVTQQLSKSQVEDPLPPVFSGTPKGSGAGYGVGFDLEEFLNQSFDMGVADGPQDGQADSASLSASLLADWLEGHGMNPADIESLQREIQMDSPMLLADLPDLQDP
# Sequence of ATP-dependent translocase ABCB1 (Homo sapiens) (P08183 whole entry, looked up): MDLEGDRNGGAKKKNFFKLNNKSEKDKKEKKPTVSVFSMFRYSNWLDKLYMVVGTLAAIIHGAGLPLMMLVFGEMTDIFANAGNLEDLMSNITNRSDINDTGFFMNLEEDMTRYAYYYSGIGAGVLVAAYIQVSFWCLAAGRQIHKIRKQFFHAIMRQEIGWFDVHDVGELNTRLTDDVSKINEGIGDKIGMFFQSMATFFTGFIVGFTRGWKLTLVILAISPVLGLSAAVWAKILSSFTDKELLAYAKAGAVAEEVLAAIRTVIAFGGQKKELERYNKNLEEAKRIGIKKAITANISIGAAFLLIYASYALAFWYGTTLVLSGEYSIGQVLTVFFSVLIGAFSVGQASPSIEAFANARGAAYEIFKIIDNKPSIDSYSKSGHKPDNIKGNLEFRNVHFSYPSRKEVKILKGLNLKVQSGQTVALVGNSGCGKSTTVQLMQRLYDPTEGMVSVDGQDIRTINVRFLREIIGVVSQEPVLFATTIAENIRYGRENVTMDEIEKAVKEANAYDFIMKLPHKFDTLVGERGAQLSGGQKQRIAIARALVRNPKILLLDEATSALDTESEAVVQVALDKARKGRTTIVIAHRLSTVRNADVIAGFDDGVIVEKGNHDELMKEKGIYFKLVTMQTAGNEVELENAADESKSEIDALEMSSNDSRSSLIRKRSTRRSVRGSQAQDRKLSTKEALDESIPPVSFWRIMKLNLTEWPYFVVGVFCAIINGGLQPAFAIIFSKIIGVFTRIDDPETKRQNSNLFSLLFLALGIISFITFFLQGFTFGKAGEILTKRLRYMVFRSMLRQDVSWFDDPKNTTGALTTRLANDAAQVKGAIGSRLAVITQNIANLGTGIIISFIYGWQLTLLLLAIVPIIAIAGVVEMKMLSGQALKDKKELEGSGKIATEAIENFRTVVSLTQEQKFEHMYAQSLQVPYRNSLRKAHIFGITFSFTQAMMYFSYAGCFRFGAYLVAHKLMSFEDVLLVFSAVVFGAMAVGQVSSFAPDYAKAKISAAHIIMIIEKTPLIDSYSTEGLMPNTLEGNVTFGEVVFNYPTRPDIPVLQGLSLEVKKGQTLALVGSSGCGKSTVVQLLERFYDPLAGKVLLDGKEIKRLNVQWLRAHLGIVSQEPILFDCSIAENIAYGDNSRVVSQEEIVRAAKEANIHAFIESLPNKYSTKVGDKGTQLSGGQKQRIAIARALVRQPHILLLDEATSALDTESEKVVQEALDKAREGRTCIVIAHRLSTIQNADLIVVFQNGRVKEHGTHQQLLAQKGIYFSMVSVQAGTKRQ
smiles,measurement,setting,value
NC[C@@H]1CC[C@@H](N)[C@@H](O[C@H]2[C@H](O)[C@@H](O[C@H]3O[C@H](CO)[C@@H](O)[C@H](N)[C@H]3O)[C@H](N)C[C@@H]2N)O1,inhibition,[1],-2.83% (inactive)
same,red/green cell ratio (normalised),[2],1.19 (inactive)
same,normalised cell number,[2]; [19],0.9
same,normalised cell number,[2]; [20],1.07
same,remaining NAD,[3],10 nM (inactive)
COc1ccc2c(c1OC)C(=O)O[C@H]2[C@H]1c2c(cc3c(c2OC)OCO3)CCN1C,parasite load remaining,[4],93.3% (inactive) and 73.1% (inactive)
same,viability,[4],64.7% and 94.8%
same,inhibition,[1],4.17% (inactive)
same,red/green cell ratio (normalised),[2],1.15 (inactive)
same,normalised cell number,[2]; [19],1.08
same,normalised cell number,[2]; [20],1.24
same,fold change,[5]; [21],0.877 (inactive)
same,fold change,[5]; [22],1.33
same,cell count,[5]; [23],8940
same,cell count,[5]; [24],10200
CCCCN1CCCCC1C(=O)Nc1c(C)cccc1C (stereo not given),fluorescence slope change,[6],-6% (inactive)
same,inhibition,[7],17%
same,score,[8],1.42
same,rescue above control,[9],-7.52
same,cytochrome c release ratio,[10],0.81
same,inhibition of aggregation,[11],-27.4%
same,glutamate uptake change,[12],1.83%
same,inclusion score,[13],2
same,aggregation suppression score,[14],1.3
same,survival,[15],10.1 (inactive)
same,inhibition,[1],3.83% (inactive)
same,red/green cell ratio (normalised),[2],1.17 (inactive)
same,normalised cell number,[2]; [19],1.13
same,normalised cell number,[2]; [20],1.33
same,z-score,[16]; [25],-0.429 (inactive) and 0.622 (inactive) and -0.162 (inactive)
same,z-score,[16]; [26],-0.124 and 0.613 and -0.528
same,remaining NAD,[3],10 nM (inactive)
same,luciferase signal,[17],68 AU (inactive)
same,z-score,[18],0.545 (inactive)
CC[C@H]1OC(=O)C[C@@H](O)[C@H](C)[C@@H](O[C@@H]2O[C@H](C)[C@@H](O[C@H]3C[C@@](C)(O)[C@@H](O)[C@H](C)O3)[C@H](N(C)C)[C@H]2O)[C@@H](CC=O)C[C@@H](C)C(=O)/C=C/C(C)=C/[C@@H]1CO[C@@H]1O[C@H](C)[C@@H](O)[C@@H](OC)[C@H]1OC,parasite load remaining,[4],131% (inactive) and 58.3% (inactive)
same,viability,[4],85.6% and 145%
same,inhibition,[1],1.55% (inactive)
same,red/green cell ratio (normalised),[2],1.03 (inactive)
same,normalised cell number,[2]; [19],1.05
same,normalised cell number,[2]; [20],1.08
same,fold change,[5]; [21],0.905 (inactive)
same,fold change,[5]; [22],5.16
same,cell count,[5]; [23],12000
same,cell count,[5]; [24],13200
same,remaining NAD,[3],10 nM (inactive)
same,luciferase signal,[17],16 AU (inactive)
CC(=C(CCOP(=O)(O)O)SC(=O)c1ccccc1)N(C=O)Cc1cnc(C)nc1N,inhibition,[7],9.82%
same,score,[8],1.37
same,rescue above control,[9],3.18
same,cytochrome c release ratio,[10],0.86
same,inhibition of aggregation,[11],39.4%
same,glutamate uptake change,[12],18.4%
same,inclusion score,[13],2
same,aggregation suppression score,[14],0.998
same,inhibition,[1],-10.8% (inactive)
same,red/green cell ratio (normalised),[2],0.95 (inactive)
same,normalised cell number,[2]; [19],1.05
same,normalised cell number,[2]; [20],1
same,remaining NAD,[3],10 nM (inactive)
O=C(O)CN(CCN(CC(=O)O)CC(=O)O)CC(=O)O,inhibition,[7],13.2%
same,score,[8],1.69
same,rescue above control,[9],-6.51
same,cytochrome c release ratio,[10],0.54
same,inhibition of aggregation,[11],72.4%
same,glutamate uptake change,[12],-23.4%
same,inclusion score,[13],1.5
same,aggregation suppression score,[14],1.43
same,parasite load remaining,[4],74.6% (inactive) and 69.8% (inactive)
same,viability,[4],73.4% and 97.7%
same,inhibition,[1],8.13% (inactive)
same,red/green cell ratio (normalised),[2],1.05 (inactive) and 0.92 (inactive)
same,normalised cell number,[2]; [19],1.05 and 1.23
same,normalised cell number,[2]; [20],1.11 and 1.13
same,fold change,[5]; [21],0.899 (inactive)
same,fold change,[5]; [22],3.42
same,cell count,[5]; [23],11600
same,cell count,[5]; [24],12900
same,remaining NAD,[3],10 nM (inactive)
Nc1c2ccccc2nc2ccccc12 (tested in a mixture with another compound),parasite load remaining,[4],2.09% (inactive) and 61.1% (inactive)
same,viability,[4],97.8% and 80.2%
same,inhibition,[1],3.89% (inactive)
same,red/green cell ratio (normalised),[2],0.94 (inactive)
same,normalised cell number,[2]; [19],1.25
same,normalised cell number,[2]; [20],1.17
same,fold change,[5]; [21],1.59 (inactive)
same,fold change,[5]; [22],1.23
same,cell count,[5]; [23],1530
same,cell count,[5]; [24],960
same,remaining NAD,[3],10 nM (inactive)
same,luciferase signal,[17],80 AU (inactive)
CC(C(=O)O)c1cccc(Oc2ccccc2)c1 (stereo not given),fluorescence slope change,[6],22.2% (inactive)
same,inhibition,[7],-4.11%
same,score,[8],0.02
same,rescue above control,[9],4.41
same,cytochrome c release ratio,[10],0.68
same,inhibition of aggregation,[11],72.7%
same,glutamate uptake change,[12],5.16%
same,inclusion score,[13],2
same,aggregation suppression score,[14],0.0306
same,survival,[15],1.75 (inactive)
same,inhibition,[1],15.8% (inactive)
same,red/green cell ratio (normalised),[2],0.89 (inactive)
same,normalised cell number,[2]; [19],1.13
same,normalised cell number,[2]; [20],1
same,z-score,[16]; [25],-0.0579 (inactive) and -0.205 (inactive) and 0.473 (inactive)
same,z-score,[16]; [26],-0.141 and -0.109 and 0.281
same,remaining NAD,[3],10 nM (inactive)
same,luciferase signal,[17],72 AU (inactive)
same,z-score,[18],0.865 (inactive)
CCCCC(=O)Oc1ccccc1C(=O)O,inhibition,[1],18.3% (inactive)
same,red/green cell ratio (normalised),[2],0.89 (inactive)
same,normalised cell number,[2]; [19],1.25
same,normalised cell number,[2]; [20],1.11
same,fold change,[5]; [21],0.935 (inactive)
same,fold change,[5]; [22],0.938
same,cell count,[5]; [23],5290
same,cell count,[5]; [24],5650
same,luciferase signal,[17],56 AU (inactive)
CC(=O)Nc1ccc(OC(=O)c2ccccc2O)cc1,inhibition,[7],-0.86%
same,score,[8],0.55
same,rescue above control,[9],4.5
same,cytochrome c release ratio,[10],1.29
same,inhibition of aggregation,[11],92.3%
same,glutamate uptake change,[12],0.86%
same,inclusion score,[13],2
same,aggregation suppression score,[14],0.54
same,parasite load remaining,[4],50.3% (inactive)
same,viability,[4],71.4%
same,inhibition,[1],-12.6% (inactive)
same,red/green cell ratio (normalised),[2],0.93 (inactive)
same,normalised cell number,[2]; [19],1.16
same,normalised cell number,[2]; [20],1.08
same,remaining NAD,[3],10 nM (inactive)
same,luciferase signal,[17],40 AU (inactive)
COc1ccc2cc([C@H](C)CO)ccc2c1,parasite load remaining,[4],184% (inactive) and 65% (inactive)
same,viability,[4],85.1% and 144%
same,inhibition,[1],2.43% (inactive)
same,red/green cell ratio (normalised),[2],1.04 (inactive)
same,normalised cell number,[2]; [19],1.15
same,normalised cell number,[2]; [20],1.2
same,fold change,[5]; [21],0.861 (inactive)
same,fold change,[5]; [22],3.55
same,cell count,[5]; [23],11000
same,cell count,[5]; [24],12800
same,remaining NAD,[3],10 nM (inactive)
same,luciferase signal,[17],32 AU (inactive)
CCC(C)CCCCC(=O)NC(CCN)C(=O)NC(C(=O)NC(CCN)C(=O)NC1CCNC(=O)C(C(C)O)NC(=O)C(CCN)NC(=O)C(CCN)NC(=O)C(CC(C)C)NC(=O)C(Cc2ccccc2)NC(=O)C(CCN)NC1=O)C(C)O (stereo not given) ({Octanoyl(6-Me)}-[Dab]T[Dab][Dab][Dab]FL[Dab][Dab]T; lactam 4-C; configuration not given here),inhibition,[7],15%
same,score,[8],0.73
same,rescue above control,[9],0
same,cytochrome c release ratio,[10],7.61
same,inhibition of aggregation,[11],70.5%
same,glutamate uptake change,[12],-11.7%
same,inclusion score,[13],2
same,aggregation suppression score,[14],0.739
same,parasite load remaining,[4],82.5% (inactive) and 41.4% (inactive)
same,viability,[4],77.7% and 91.4%
same,inhibition,[1],11% (inactive)
same,red/green cell ratio (normalised),[2],1.23 (inactive)
same,normalised cell number,[2]; [19],0.93
same,normalised cell number,[2]; [20],1.14
same,fold change,[5]; [21],0.886 (inactive)
same,fold change,[5]; [22],2.98
same,cell count,[5]; [23],11700
same,cell count,[5]; [24],13200
same,remaining NAD,[3],10 nM (inactive)
